Most compounds without a hit are left out; they make up all but 4% or so of the library.
p53null 32C kill: qHTS Screen for Compounds that Selectively Target Cancer Cells with p53 Mutations: Cytotoxicity of p53 Null Cells at the Permissive Temperature; H1299-neo p53 null cells, ATP luminescence, 24 h, 32C; Potency, µM (series often up to 46.1 µM), most hits filed as cytotoxic; 55,000 tested, 0.62% active; further: nearly all actives have a fitted effect of over 55% in size
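H1299-neo (p53-null) cells, 600/well, were pre-incubated overnight at 37C, then exposed to compounds at up to 46 uM for 24 hr at 32C. Viability was measured as ATP content by luminescence, and AC50 values came from Hill fits.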
NTMT1 inhibitor: Primary qHTS for Inhibitors of N-terminal methyltransferase 1 (NTMT1): MTaseGlo Assay; NTMT1 MTase-Glo SAH luminescence, purified enzyme; Potency, µM (series often up to 114 µM), usual class: inhibitors; 59,000 tested, 2.5% active; further: nearly all actives have a fitted effect of over 65% in size
GALC G270D up: A Novel Cell-Based Assay to Identify Small Molecules for B -Galactocerebrosidase. P54803. 145M-Twi-hGALC-G270D cells (Twitcher mouse brain line with human GALC G270D), HMU-beta-Gal fluorescence, 48 h. Potency, µM (top dose mostly 57.5 µM), hits mostly activators. 45,000 tested, 0.1% active. AID 1159614, 2016; further: nearly all actives have a fitted effect of over 65% in size
Target sequence (P54803 whole entry G286D): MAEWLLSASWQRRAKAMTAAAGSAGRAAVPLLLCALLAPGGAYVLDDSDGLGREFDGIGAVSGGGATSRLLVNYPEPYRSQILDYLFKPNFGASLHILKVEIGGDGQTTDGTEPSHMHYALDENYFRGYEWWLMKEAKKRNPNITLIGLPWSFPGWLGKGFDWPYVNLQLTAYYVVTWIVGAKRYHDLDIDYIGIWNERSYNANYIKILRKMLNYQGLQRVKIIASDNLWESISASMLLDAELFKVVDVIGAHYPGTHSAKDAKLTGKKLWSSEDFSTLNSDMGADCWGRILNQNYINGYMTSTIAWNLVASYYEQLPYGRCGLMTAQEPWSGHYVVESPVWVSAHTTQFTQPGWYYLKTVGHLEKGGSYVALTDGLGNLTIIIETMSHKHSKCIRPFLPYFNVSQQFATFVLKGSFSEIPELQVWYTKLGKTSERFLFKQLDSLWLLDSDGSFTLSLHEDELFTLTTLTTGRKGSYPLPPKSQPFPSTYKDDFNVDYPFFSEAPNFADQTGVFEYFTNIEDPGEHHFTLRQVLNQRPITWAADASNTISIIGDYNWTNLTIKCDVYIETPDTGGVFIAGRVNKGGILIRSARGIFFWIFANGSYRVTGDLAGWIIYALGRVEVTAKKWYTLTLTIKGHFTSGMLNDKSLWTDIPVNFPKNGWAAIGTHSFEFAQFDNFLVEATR
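Fluorescence readout: HMU-β-gal cleavage by mutant GALC (0.1 mM final, citrate/phosphate pH 5.2 with 1 mg/mL taurocholate), stopped with carbonate/bicarbonate plus Triton X-100. Cells: murine Twitcher 145M-Twi expressing human G270D GALC; qHTS for activators.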
p53null 39C kill: qHTS Screen for Compounds that Selectively Target Cancer Cells with p53 Mutations: Cytotoxicity of p53 Null Cells at the Nonpermissive Temperature | 55,000 tested, 0.97% active | Potency, µM (series often up to 46.1 µM), usual class: cytotoxic | AID 904, 2007 | H1299 p53-null (neo) cells, 39C, ATPlite viability, 24 h; further: nearly all actives have a fitted effect of over 50% in size
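Temperature-shift cytotoxicity format: compound titrations on p53-null or A138V-expressing H1299 cells held 24 hr at 39C, cell ATP then measured, AC50 from Hill model.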
SKOV3 invasion: Primary qHTS assay for Inhibitors of ovarian cancer metastasis using an organotypic tumor microenvironment (TME) model; Potency, µM (top dose mostly 45.8 µM), most hits filed as inhibitors; SKOV3ip1-GFP adhesion/invasion on 3D omental model, fluorescence; 46,000 tested, 0.1% active; further: nearly all actives have a fitted effect of over 65% in size
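A 3D layer of primary human omental fibroblasts, mesothelial cells, fibronectin and collagen I, grown 48 hr, received SKOV3ip1-GFP cells in serum-free medium plus compounds at 0.36-46 umol/L. After 2 hr RT and 16 hr 37 C, fixed adherent GFP cells were counted; normalized to DMSO and tomatine.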
GPR32 ag: qHTS for Agonists of Human Resolvin D1 Receptor DRV1; CHO-K1 GPR32 beta-arrestin PathHunter luminescence, 90 min; zero percent set by DMSO-only wells; activation, % at 76.9 µM; 48,000 tested, 2.5% active;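 active means activation of at least 60% and not above a set upper limit, about 1 call in 100 departs from these limits; inconclusive means activation of 40% to 60%, or above that upper limit; inactive means activation under 40%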
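Beta-arrestin recruitment read-out: luminescence from complemented beta-Gal in CHO-K1 GPR32 PathHunter cells, measured 1 h after detection reagent at ambient temperature following 90 min compound exposure at 37 °C; DMSO served as basal (EC0) control.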
A number is an active result; - = inactive; ? = inconclusive; . = not tested or not shown; ! = a repeat was not active; [ ] = another dose, or the depositor's remark. Unless noted, the call rests on the fitted dose curve; in most records, active means well fitted curve in the direction sought with a large enough effect; inconclusive means small, poorly fitted or top-dose-only effect, or another doubt; inactive means no such curve, though single readings can be large; an effect the other way counts as inactive or inconclusive.

SMILES	p53null 32C kill	NTMT1 inhibitor	GALC G270D up	p53null 39C kill	SKOV3 invasion	GPR32 ag
O=C(O)c1ccc2cc(-c3ccc(O)c(C45CC6CC(CC(C6)C4)C5)c3)ccc2c1	.	50µM!	.	.	-	.
O=C(O)CN(CCN(CC(=O)O)CC(=O)O)CCN(CC(=O)O)CC(=O)O	.	-	-	.	.	70.2!
COc1cccc(NC(=O)CSc2nnc(NC(=O)NC3CCCCC3)s2)c1	13µM	-	-	-	-	-
CC(C)(C)C(=O)N1N=CC[C@H]1c1ccccc1	.	-	.	.	.	.
O=C(CC1Nc2cccc3cccc(c23)NC1=O)Nc1ccc(F)cc1 (stereo unspecified)	-	-	-	-	-	64
Cc1ccc(Cl)c2sc(N3CCN(C(=O)C4CC4)CC3)nc12	-	?	-	-	-	73
Cc1cc(C)cc(Nc2cc(-c3ccccc3)nc(C)n2)c1	-	-	-	?	-	?
Cc1ccc(C)n1-c1cccc(-c2nn[nH]n2)c1	.	-	.	.	.	.
O=C(NCCN1CCC(n2c(=O)[nH]c3ccccc32)CC1)c1cc2cc(F)ccc2[nH]1	.	-	.	.	.	.
COc1ccc(-n2cc(-c3ccc4c(c3)OCO4)n(CC(=O)Nc3cc(Cl)ccc3C)c2=O)cc1	16µM	?	-	10µM	-	-
Oc1cccc(Nc2ccnc3cc(-c4cccc(CN5CCOCC5)c4)sc23)c1	.	-	.	.	.	.
CC1CCN(C(=O)CSc2nnc(-c3ccccc3)o2)CC1	-	-	-	-	-	-
COC(=O)c1ccnc(NCc2ccc(O)c3ncccc23)c1	.	-	.	.	.	.
CC(=O)c1ccc(NS(=O)(=O)c2cccc(S(=O)(=O)c3ccc(Cl)cc3)c2)cc1	?	?	-	-	-	61
c1ccc(CNc2nc(NCc3ccccc3)c3ccccc3n2)cc1	.	44.7µM!	.	.	-	.
CCNc1nc(NCc2ccc(F)cc2)c2cnn(C)c2n1	-	-	-	-	-	72
CC(C)(C)c1cc(Br)cc([C@H](CC(=O)O)NC(=O)CNC(=O)c2cc(O)cc(NC3=NCC(O)CN3)c2)c1 (stereo partly specified)	.	-	.	.	.	.
CC1CCN(Cc2c(O)ccc3c(=O)c(Oc4ccccc4Cl)c(C(F)(F)F)oc23)CC1	-	-	-	-	-	-
Cc1cccc(NC(=O)C2(C)Cc3ccccc3C(=O)O2)c1 (stereo unspecified)	-	-	-	-	-	-
CCc1ccc(C2=C(C)C(N3CCC(C(=O)NCc4ccccc4)CC3)=NS2(=O)=O)cc1	-	-	-	-	-	65
COc1cc(OC)c(NC(=O)NCc2cccn2Cc2ccccc2)cc1Cl	-	-	-	-	-	-
COc1ccc(-c2noc(CSc3nc4ccccc4[nH]3)n2)cc1OC	-	-	-	-	-	67
Cc1ccc(OCC(=O)Nc2cc(-c3cccc(C)c3)nn2-c2ccccc2)cc1	-	-	-	-	-	-
COc1ccccc1NC(=O)c1cc2ccc3cccnc3c2[nH]1	?	-	-	-	-	93
CC(=O)OC1[C@H]2[C@@H](C[C@@H](C)[C@@H]3C=CC(=O)[C@@]13C)OC(=O)[C@@H]2C (stereo partly specified)	.	-	.	.	.	.
SMILES	p53null 32C kill	NTMT1 inhibitor	GALC G270D up	p53null 39C kill	SKOV3 invasion	GPR32 ag
CC1(C)CC[C@]23CO[C@@]4(CCC5[C@@]6(C)CC[C@H](O[C@@H]7OC[C@H](O[C@@H]8O[C@H](CO)[C@@H](O)[C@H](O)[C@H]8O[C@@H]8OC[C@@H](O)[C@H](O)[C@H]8O)[C@H](O)[C@H]7O)[C@@](C)(CO)C6CC[C@@]5(C)[C@]4(C)CC2=O)[C@@H]3C1 (stereo partly specified)	.	-[12.6 µM]	.	.	.	.
CCCCC(CC)CNC(=O)CCCc1nnc2n(CCC)c(=O)c3sccc3n12 (stereo unspecified)	-	-	-	-	-	80
CCOC(=O)C1CCN(C(=O)c2cc3ccc4cccnc4c3[nH]2)CC1	-	-	-	-	-	-
CC[C@H](c1ccc(O)cc1)[C@@H](CC)c1ccc(O)cc1	.	11µM	-	.	.	-
COC(=O)c1cncc(NC(=O)c2cccs2)c1	.	-	.	.	.	.
Cc1ccc2oc(NC3=NC(c4[nH]ncc4Cl)C4=C(CCCC4=O)N3)nc2c1 (stereo unspecified)	.	-	.	.	.	.
Cc1cccc(CN2CCN(C(c3ccccc3)c3ccc(Cl)cc3)CC2)c1 (stereo unspecified)	.	32µM!	-	.	-	-
Cc1cc(Br)ccc1NC(=O)c1ccc(NS(=O)(=O)c2c(C)noc2C)cc1	-	-	-	-	-	63.8
COCC(=O)NCC=Cc1ccc2ncnc(Nc3ccc(Oc4ccc(C)nc4)c(C)c3)c2c1	.	?	.	.	-	.
COc1cc([C@@H]2c3cc4c(cc3[C@@H](O[C@@H]3O[C@@H]5CO[C@@H](c6cccs6)O[C@H]5[C@H](O)[C@H]3O)[C@H]3COC(=O)[C@H]23)OCO4)cc(OC)c1O	.	-	.	.	.	.
Clc1cccc(-n2ncc3c(NCCCc4ccccc4)ncnc32)c1	-	?	-	-	-	?
C/C1=C\CC[C@]2(C)O[C@H]2C(=O)c2c(C)coc2C1	.	-	.	.	.	.
CC1=C2C(=O)C=C(CO[C@@H]3O[C@H](CO)[C@@H](O)[C@H](O)[C@H]3O)[C@@H]2[C@H]2OC(=O)[C@H](C)[C@@H]2[C@@H](O)C1	.	-	.	.	.	.
O=c1c(Nc2ccc(Br)c(Br)c2)c(Nc2nnc(-c3ccncc3)s2)c1=O	.	79µM	.	.	.	.
C=CC(=O)Nc1cc(Nc2nccc(-c3cn(C)c4ccccc34)n2)c(OC)cc1N(C)CCN(C)C	.	25.1µM	.	.	.	.
CC1=C(C(=O)Nc2ccc(C)cc2)C(c2ccccc2Br)N=C(Nc2nc3ccccc3o2)N1 (stereo unspecified)	.	-	.	.	.	.
Cc1cccc(N2CCN(c3ccc(NC(=O)c4ccccc4)cc3C(=O)O)CC2C)c1 (stereo unspecified)	-	-	-	-	-	-
